The panel holds about 83,000 compounds, 20% with a hit somewhere; the sample as a whole holds those more often.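 Step 1: grow cells in 96-well plates. Step 2: add test compound at a single concentration. Step 3: incubate 48 h. Step 4: record percent growth.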 Values without a mark were called inactive. Calls of active or inactive are those of the source. How the source made its calls: active means growth percent below 10; inactive means the rest.
How the values were obtained:
Assay in all cases: NCI-60 one-dose screen, 48 h (100 = growth as untreated, 0 = no growth, -100 = all killed)
Conditions in all cases: 10 µM unless noted
RPMI-8226 leukemia = system: RPMI-8226 leukemia
OVCAR-8 ovarian = system: OVCAR-8 ovarian
OVCAR-5 ovarian = system: OVCAR-5 ovarian
OVCAR-4 ovarian = system: OVCAR-4 ovarian
SK-OV-3 ovarian = system: SK-OV-3 ovarian
IGROV1 ovarian = system: IGROV1 ovarian
OVCAR-3 ovarian = system: OVCAR-3 ovarian
HS 578T breast = system: HS 578T breast
NCI/ADR-RES ovarian = system: NCI/ADR-RES ovarian

Structure (SMILES): Brc1ccc2[nH]cc(-c3nc(-c4c[nH]c5ccncc45)cs3)c2c1
- growth (RPMI-8226 leukemia): -23.4% (active)
- growth (OVCAR-8 ovarian): -64.5% (active)
- growth (OVCAR-5 ovarian): 38.9%
- growth (OVCAR-4 ovarian): -77.8% (active)
- growth (SK-OV-3 ovarian): 87.6%
- growth (IGROV1 ovarian): -86.5% (active)
- growth (OVCAR-3 ovarian): -91.6% (active)
- growth (HS 578T breast): -48.4% (active)
- growth (NCI/ADR-RES ovarian): 14.1%

Structure (SMILES): CN1C(=O)N(C)C2Nn3c(s/c(=C\c4ccccc4)c3=O)=NC21 (centres undefined)
- growth (RPMI-8226 leukemia): 101%
- growth (OVCAR-8 ovarian): 96%
- growth (OVCAR-5 ovarian): 100%
- growth (OVCAR-4 ovarian): 101%
- growth (SK-OV-3 ovarian): 100%
- growth (IGROV1 ovarian): 100%
- growth (OVCAR-3 ovarian): 100%
- growth (HS 578T breast): 96.2%
- growth (NCI/ADR-RES ovarian): 99.7%

Structure (SMILES): COc1cc(C(=O)N/N=C/c2cc3cc(OCc4ccccc4)ccc3nc2OC)cc(OC)c1OC
- growth (RPMI-8226 leukemia): 35.6%
- growth (OVCAR-8 ovarian): 68.4%
- growth (OVCAR-5 ovarian): 86.9%
- growth (OVCAR-4 ovarian): 63.4%
- growth (SK-OV-3 ovarian): 91.1%
- growth (IGROV1 ovarian): 111%
- growth (OVCAR-3 ovarian): 99.4%
- growth (HS 578T breast): 61.2%
- growth (NCI/ADR-RES ovarian): 82.2%

Structure (SMILES): COc1nc2ccc(C)cc2cc1-c1nc2c(cnn2-c2ccc(Br)cc2)c(=O)[nH]1
- growth (RPMI-8226 leukemia): 33.2%
- growth (OVCAR-8 ovarian): 40.7%
- growth (OVCAR-5 ovarian): 73.2%
- growth (OVCAR-4 ovarian): 58%
- growth (SK-OV-3 ovarian): 43.3%
- growth (IGROV1 ovarian): 38.4%
- growth (OVCAR-3 ovarian): -17% (active)
- growth (HS 578T breast): 34.3%
- growth (NCI/ADR-RES ovarian): 14.2%

Structure (SMILES): O=C(CSc1nccc(Nc2ccc(S(=O)(=O)Nc3nccs3)cc2)n1)c1ccc(C(F)(F)F)cc1
- growth (RPMI-8226 leukemia): 104%
- growth (OVCAR-8 ovarian): 96.2%
- growth (OVCAR-5 ovarian): 111%
- growth (OVCAR-4 ovarian): 106%
- growth (SK-OV-3 ovarian): 96.9%
- growth (IGROV1 ovarian): 91.1%
- growth (OVCAR-3 ovarian): 112%
- growth (HS 578T breast): 98.5%
- growth (NCI/ADR-RES ovarian): 98.5%

Structure (SMILES): Cc1nc2ccccc2n1CC1C(=O)NC(=O)NC1=O
- growth (RPMI-8226 leukemia): 115%
- growth (OVCAR-8 ovarian): 105%
- growth (OVCAR-5 ovarian): 103%
- growth (OVCAR-4 ovarian): 107%
- growth (SK-OV-3 ovarian): 107%
- growth (IGROV1 ovarian): 106%
- growth (OVCAR-3 ovarian): 119%
- growth (HS 578T breast): 110%
- growth (NCI/ADR-RES ovarian): 99.3%

Structure (SMILES): O=C(S)CNC(=O)c1ccccc1
- growth (RPMI-8226 leukemia): 94.5%
- growth (OVCAR-8 ovarian): 101%
- growth (OVCAR-5 ovarian): 93.1%
- growth (OVCAR-4 ovarian): 110%
- growth (SK-OV-3 ovarian): 89.4%
- growth (IGROV1 ovarian): 105%
- growth (OVCAR-3 ovarian): 101%
- growth (HS 578T breast): 79.5%
- growth (NCI/ADR-RES ovarian): 96.5%

Structure (SMILES): c1cc2nc(-c3cn[nH]c3)c3c(c2cc1-c1cn[nH]c1)C1CCC3C1 (centres undefined)
- growth (RPMI-8226 leukemia): 50.6%
- growth (OVCAR-8 ovarian): 59.3%
- growth (OVCAR-5 ovarian): 67.8%
- growth (OVCAR-4 ovarian): 83.9%
- growth (SK-OV-3 ovarian): 60.2%
- growth (IGROV1 ovarian): 48.6%
- growth (OVCAR-3 ovarian): 75.5%
- growth (HS 578T breast): 23.2%
- growth (NCI/ADR-RES ovarian): 64.8%

Structure (SMILES): CCN(CC)Cc1cc(Nc2c3ccc(Cl)cc3nc3ccc(OC)cc23)ccc1O
- growth (RPMI-8226 leukemia): 21.7%
- growth (OVCAR-8 ovarian): 37.5%
- growth (OVCAR-5 ovarian): 51.2%
- growth (OVCAR-4 ovarian): 58.6%
- growth (SK-OV-3 ovarian): 54.7%
- growth (IGROV1 ovarian): 29.6%
- growth (OVCAR-3 ovarian): 56.6%
- growth (HS 578T breast): 72.7%
- growth (NCI/ADR-RES ovarian): 42.3%

Structure (SMILES): NS(=O)(=O)c1ccc(-n2nc(C(=O)N/N=C\c3ccc(F)cc3)cc2-c2ccc(Br)cc2)cc1
- growth (RPMI-8226 leukemia): 94.9%
- growth (OVCAR-8 ovarian): 94.5%
- growth (OVCAR-5 ovarian): 94.9%
- growth (OVCAR-4 ovarian): 87.2%
- growth (SK-OV-3 ovarian): 88.6%
- growth (IGROV1 ovarian): 73.6%
- growth (OVCAR-3 ovarian): 82.3%
- growth (HS 578T breast): 72.1%
- growth (NCI/ADR-RES ovarian): 67.8%

Structure (SMILES): C#C[C@]1(O)CC[C@H]2[C@@H]3CC=C4c5sc(Nc6cc(F)ccc6F)nc5CC[C@]4(C)[C@H]3CC[C@@]21C
- growth (RPMI-8226 leukemia): -28.3% (active)
- growth (OVCAR-8 ovarian): 18.4%
- growth (OVCAR-5 ovarian): 2.88% (active)
- growth (OVCAR-4 ovarian): 23%
- growth (SK-OV-3 ovarian): -1.09% (active)
- growth (IGROV1 ovarian): -33.5% (active)
- growth (OVCAR-3 ovarian): -22.7% (active)
- growth (HS 578T breast): -10.8% (active)
- growth (NCI/ADR-RES ovarian): 7.49% (active)

Structure (SMILES): Cc1nc2ccccc2c(/C=C/c2ccc(Cl)cc2)c1C(=O)/C=C/c1ccc(C(F)(F)F)cc1
- growth (RPMI-8226 leukemia): -30.7% (active)
- growth (OVCAR-8 ovarian): 2.79% (active)
- growth (OVCAR-5 ovarian): -41.6% (active)
- growth (OVCAR-4 ovarian): -91% (active)
- growth (SK-OV-3 ovarian): -79.9% (active)
- growth (IGROV1 ovarian): -85.5% (active)
- growth (OVCAR-3 ovarian): -85.8% (active)
- growth (HS 578T breast): -17.3% (active)
- growth (NCI/ADR-RES ovarian): -5.17% (active)

Structure (SMILES): CNC(=O)c1[nH]cc(-c2ccccc2)c1-c1cc(OC)c2c(c1OC)OCO2
- growth (RPMI-8226 leukemia): 105%
- growth (OVCAR-8 ovarian): 100%
- growth (OVCAR-5 ovarian): 101%
- growth (OVCAR-4 ovarian): 106%
- growth (SK-OV-3 ovarian): 108%
- growth (IGROV1 ovarian): 103%
- growth (OVCAR-3 ovarian): 94.9%
- growth (HS 578T breast): 102%
- growth (NCI/ADR-RES ovarian): 101%

Structure (SMILES): C[N+]1=C(/C=C/c2ccc(O)c3ncccc23)C(C)(C)c2ccccc21
- growth (RPMI-8226 leukemia): 53.6%
- growth (OVCAR-8 ovarian): 53.7%
- growth (OVCAR-5 ovarian): 52.5%
- growth (OVCAR-4 ovarian): 27.7%
- growth (SK-OV-3 ovarian): 23%
- growth (IGROV1 ovarian): 46%
- growth (OVCAR-3 ovarian): 83%
- growth (HS 578T breast): 49.2%
- growth (NCI/ADR-RES ovarian): 14.6%

Structure (SMILES): COc1nc2ccccc2cc1-c1nc2c(cnn2-c2ccccc2)c(=O)[nH]1
- growth (RPMI-8226 leukemia): 44.2%
- growth (OVCAR-8 ovarian): 63.3%
- growth (OVCAR-5 ovarian): 79.5%
- growth (OVCAR-4 ovarian): 76.2%
- growth (SK-OV-3 ovarian): 53.8%
- growth (IGROV1 ovarian): 48.1%
- growth (OVCAR-3 ovarian): 7.05% (active)
- growth (HS 578T breast): 50.2%
- growth (NCI/ADR-RES ovarian): 40.7%

Structure (SMILES): CNc1ccc(Nc2cccc(C)c2)c2c1C(=O)c1ccccc1C2=O
- growth (RPMI-8226 leukemia): 74.3%
- growth (OVCAR-8 ovarian): 99.6%
- growth (OVCAR-5 ovarian): 91.4%
- growth (OVCAR-4 ovarian): 81.6%
- growth (SK-OV-3 ovarian): 86.4%
- growth (IGROV1 ovarian): 11.2%
- growth (OVCAR-3 ovarian): 110%
- growth (HS 578T breast): 101%
- growth (NCI/ADR-RES ovarian): 98.8%
